Assay outcomes as filed in PubChem.
The list is not random: actives were taken first. Their share in the collection is about 4.7%.
GALC G270D act – enhancers of human galactocerebrosidase G270D mutant activity in cells | Potency, µM (doses to about 57.5 µM), most hits filed as activators | AID 1159614 | 145M-Twi-hGALC-G270D cells (Twitcher mouse brain line with human GALC G270D), HMU-beta-Gal fluorescence, 48 h | 0.1% of 45,000 active; further: potency means the concentration at half of the fitted maximal effect; 0% is about no effect; nearly all actives have a fitted effect of over 65% in size
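Fluorescence readout: HMU-β-gal cleavage by mutant GALC (0.1 mM final, citrate/phosphate pH 5.2 with 1 mg/mL taurocholate), stopped with carbonate/bicarbonate plus Triton X-100. Cells: murine Twitcher 145M-Twi expressing human G270D GALC; qHTS for activators.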
HTT promoter inh – inhibits huntingtin promoter activity. Potency, µM (highest dose often 57.5 µM), inactives show top-dose activity change, negative = inhibition, usual class: inhibitors. HEK293 HTT promoter firefly luciferase reporter, 24 h. 0.93% of 48,000 active; further: potency means the concentration at half of the fitted maximal effect; nearly all actives have a fitted effect of over 50% in size
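HEK293 Fluc reporter, 2,500 cells/well, 24 h pre-culture; cpds up to 57.5 uM final, 24 h 37 degrees C; Dual-Glo, 10 min RT; normalized vehicle = 0%, zero RLU = -100%.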
NTMT1 inh – blocks human N-terminal methyltransferase 1 activity | Q9BV86 | NTMT1 MTase-Glo SAH luminescence, purified enzyme | Potency, µM (top dose mostly 114 µM), for inactives: at the top dose activity change, negative = inhibition, most hits filed as inhibitors | 2.5% of 59,000 active | AID 1645870;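 further: potency means the concentration at half of the fitted maximal effect; plate controls were DMSO vehicle for no effect and no enzyme for full effect; nearly all actives have a fitted effect of over 65% in size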
Target sequence (Q9BV86 whole entry, looked up): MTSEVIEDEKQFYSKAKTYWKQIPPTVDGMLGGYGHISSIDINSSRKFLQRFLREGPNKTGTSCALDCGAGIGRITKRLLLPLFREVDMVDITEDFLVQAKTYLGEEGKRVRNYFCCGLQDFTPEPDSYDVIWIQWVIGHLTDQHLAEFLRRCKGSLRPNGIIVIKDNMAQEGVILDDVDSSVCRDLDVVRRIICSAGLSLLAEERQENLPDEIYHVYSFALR
HTT-AS promoter – HTT-AS promoter activation; 0.24% of 48,000 active; HEK293 HTT-AS promoter firefly luciferase reporter, 24 h; response scale: percent change from vehicle, -100% = no light; Potency, µM (series often up to 57.5 µM), without a hit: at the highest dose activity change, positive = activation, actives largely listed as activators; further: potency means the concentration at half of the fitted maximal effect; nearly all actives have a fitted effect of over 55% in size
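HEK293 cells carrying firefly luciferase reporters were seeded at 2,500 per well in Opti-MEM and cultured for 24 h. They were then treated with compounds at up to 57.5 uM final for 24 h at 37 degrees C before Dual-Glo luminescence readout.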
DRV1 agonist – activates human resolvin D1 receptor GPR32; O75388; CHO-K1 GPR32 beta-arrestin PathHunter luminescence, 90 min; zero percent set by DMSO-only wells; activation, % at 76.9 µM; 2.5% of 48,000 active; AID 1346428;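 active means activation of at least 60% and not above a set upper limit, about 1 call in 100 departs from these limits; inconclusive means activation of 40% to 60%, or above that upper limit; inactive means activation under 40%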; further: 0% is about no effect
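Agonism was scored as beta-arrestin recruitment to ProLink-fused GPR32 in stably transfected CHO-K1 cells, giving a chemiluminescent beta-Gal signal; compounds were incubated 90 min at 37 °C.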
FH mod – Identification of activators of human fumarate hydratase by quantitative high-throughput screening | Potency, µM (doses to about 79.9 µM), without a hit: at the highest dose activity change, negative = inhibition, hits mostly inhibitors | 0.22% of 54,000 active | FH coupled MDH/diaphorase resazurin fluorescence, 15 min; further: potency means the concentration at half of the fitted maximal effect; on the % scale 0 is the no-effect control and ±100 the full control effect; the screen sought activators but most active calls are inhibition curves; nearly all actives have a fitted effect of over 45% in size
Target sequence (P07954 whole entry, looked up): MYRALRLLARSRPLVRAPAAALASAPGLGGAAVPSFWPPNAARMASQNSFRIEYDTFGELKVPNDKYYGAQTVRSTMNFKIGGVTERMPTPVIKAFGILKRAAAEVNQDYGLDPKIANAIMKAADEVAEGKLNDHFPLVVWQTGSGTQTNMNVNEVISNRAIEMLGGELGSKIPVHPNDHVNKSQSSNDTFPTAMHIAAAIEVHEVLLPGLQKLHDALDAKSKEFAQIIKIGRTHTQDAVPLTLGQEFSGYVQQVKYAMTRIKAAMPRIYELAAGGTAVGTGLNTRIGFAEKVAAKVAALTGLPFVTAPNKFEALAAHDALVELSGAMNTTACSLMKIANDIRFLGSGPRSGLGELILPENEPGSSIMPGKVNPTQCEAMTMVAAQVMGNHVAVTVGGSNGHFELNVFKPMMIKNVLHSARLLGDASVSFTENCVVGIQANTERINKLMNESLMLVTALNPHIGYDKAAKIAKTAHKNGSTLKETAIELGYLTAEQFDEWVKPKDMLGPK
Active calls of the source: *; i = inactive; u = inconclusive; x = no result shown; ! = not active in a repeat; [ ] = dose if it differs, or a comment. Unless noted, the call rests on the fitted dose curve; in most records, active means well fitted curve in the direction sought with a large enough effect; inconclusive means small, poorly fitted or top-dose-only effect, or another doubt; inactive means no such curve, though single readings can be large; an effect the other way counts as inactive or inconclusive.

SMILES	GALC G270D act	HTT promoter inh	NTMT1 inh	HTT-AS promoter	DRV1 agonist	FH mod
Cc1ccc(NC(=O)Cn2c(=O)oc3cc(S(=O)(=O)N4CCCCC4)ccc32)c(C)c1	i	u	-1%	-45%	115*	-6%
Cc1cc(C)n2ncc(C(=O)Nc3ccc(Br)cc3)c2n1	x	x	11%[57.5 µM]	x	x	x
Cc1ccccc1OCC(=O)Nc1ccc2nc(SCC(N)=O)sc2c1	i	2%	-23%	u	u	-4%
CCc1nnc2c(Nc3ccc(N(CC)CC)cc3C)nc3ccccc3n12	i	12%	89µM*	-7%	-20	u
O=S(=O)(Nc1ccc(F)cc1F)c1ccc(-n2cccn2)cc1	i	u	2%	-31%	75*	-6%
CC(C)NC[C@H](O)COc1ccc(CCOCC2CC2)cc1	x	x	11%[57.5 µM]	x	x	-3%
O=S(=O)(c1ccccc1)N1CCC(c2ccncc2)CC1	i	u	u	-43%	8	-29%
O=C(c1ccccc1)c1c(O)cc(O)cc1O[C@@H]1O[C@H](CO)[C@@H](O)[C@H](O)[C@H]1O	x	x	u	x	x	-7%[53.3 µM]
CN(C)c1ccc2nc3ccc(=[N+](C)C)cc-3sc2c1	i	-23%	32µM*	-14%	-37	u
Cc1cc(C(=O)Nc2cc(Nc3ccc4c(/C=C/c5ccccn5)n[nH]c4c3)ccc2F)n(C)n1	x	x	19%	x	x	-9%
Cc1ccc(NC(=O)Nc2ccc3nc(N4CCN(C)CC4)cc(C)c3c2)cc1F	i	-21%	-2%	-51%	94*	0%
COC(=O)CSCc1nc(-c2ccc(C(=O)OC)cc2)oc1C	i	2µM*	3%	-90%	-5	-22%
COc1ccc(-c2nc(-c3ccc(-c4cccc(Cl)c4)o3)[nH]c2-c2ccc(OC)cc2)cc1	x	x	1%[57.5 µM]	x	x	5%
C=CC(=O)Nc1cc(Nc2ncc(Cl)c(-c3c[nH]c4ccccc34)n2)c(OC)cc1N(C)CCN(C)C	x	x	20µM*	x	x	-7%
COC(=O)Cc1c(C)c2ccc3c(c2oc1=O)CN(Cc1ccc(Cl)cc1)CO3	25µM*	-27%	6%	-23%	-14	-2%
COc1ccc(-c2cc3ccc(O)c(CN4CCCC(C)C4)c3oc2=O)cc1OC (stereo not given)	22µM*	5%	20%	-1%	0	-11%
FC(F)(F)c1cccc(-c2ccc(CNc3nc(-c4ccccc4C(F)(F)F)nc4ccccc34)cc2)c1	x	x	19%	x	x	x
Cc1ccc(C(=O)CSc2nc(C)cc(C)c2C(=O)Nc2cccc(C)c2)cc1	i	u	50µM*	-14%	-26	-18%
CC(C)(C)NCC(O)c1ccc(O)c(CO)c1 (stereo not given)	i	1%	-8%	-2%	-9	-17%[53.3 µM]
COC(=O)c1ccccc1NC(=O)CSc1nc(-c2ccccc2)cc(C(F)(F)F)n1	10µM*	-26%[11.5 µM]	1%	-20%	-7	-7%
Cc1ccc(OCCn2c(CCNC(=O)c3cccc(N)c3)nc3ccccc32)cc1	x	x	0%[57.5 µM]	x	x	x
CC1(C)CC(C(=O)Nc2ccc([S+](=O)([O-])Nc3nccs3)cc2)C1	x	x	4%[57.5 µM]	x	x	x
COc1cc(C(=O)O)ccc1NC(=O)[C@@H]1N[C@@H](CC(C)(C)C)[C@](C#N)(c2ccc(Cl)cc2F)[C@H]1c1cccc(Cl)c1F	x	x	11µM*	x	x	x
CC(C)c1ccc(N2C(=O)CSC23C(=O)N(Cc2ccccc2F)c2ccccc23)cc1 (stereo not given)	i	-20%	-19%	1%	3	-31%
COc1ccc(OC)c(CNS(=O)(=O)c2ccc3[nH]c4c(c3c2)CCCCC4)c1	i	u	u	-49%	96*	u
SMILES	GALC G270D act	HTT promoter inh	NTMT1 inh	HTT-AS promoter	DRV1 agonist	FH mod
O=C(CCn1cnc2onc(-c3ccc(F)cc3)c2c1=O)Nc1ccc(F)c(Cl)c1	i	22µM*	8%	-75%	7	-25%
COc1ccc(-c2nc(CSCC(=O)N3CCN(c4ccc(OC)cc4)CC3)c(C)o2)cc1	i	u	-3%	-22%	-7	-11%
CO[C@@H]1COCC[C@@H]1N[C@@H]1CC[C@@](C(=O)N2CCc3ncc(C(F)(F)F)cc3C2)(C(C)C)C1	x	x	u	x	x	-20%[20.6 µM]
C[Se]CCC(N)C(=O)O (stereo not given)	x	-8%[116 µM]	16µM*!	-17%[116 µM]	x	5%
CCCCN=C(N)N=C(N)N	i	-4%	x	2%	18	i
CCn1c(SCC(=O)Nc2cc(C)ccc2F)nnc1-c1ccccc1O	i	-11%	-2%	1%	82*	-18%
COc1ccccc1CNC(=O)Cn1c(=O)oc2cc(S(=O)(=O)N3CCC(C)CC3)ccc21	i	u	-7%	-25%	78*	-24%
CCOc1ccc(NS(=O)(=O)c2ccc3nc(-c4ccccc4)[nH]c3c2)cc1	i	-30%	-10%	-31%	u	u
Cc1ccc(NC(=O)c2cc(-c3cccs3)on2)cc1C	i	63%	27%	8.9µM*	24	9%
O=C(/C=C/c1ccc2ccc(C(F)(F)F)cc2n1)c1ccncc1	x	x	-14%	x	x	x
CC(=O)c1cccc(NC(=O)CCCN2C(=O)COc3ccc(C)cc32)c1	i	u	79µM*	-21%	-16	4%
O=C(OC[C@H]1O[C@@H](Oc2ccccc2CO)[C@H](O)[C@@H](O)[C@@H]1O)c1ccccc1	x	x	10%[29.8 µM]	x	x	-1%[53.3 µM]
O=[N+]([O-])c1ccccc1S(=O)(=O)N1CCN(S(=O)(=O)c2ccc3c(c2)OCCO3)CC1	x	x	-2%	x	x	x
O=C1c2[nH]nc(-c3ccc(Br)cc3)c2C(c2cccc(O)c2)N1c1ccc(Cl)cc1 (stereo not given)	i	u	8%	-69%	96*	u
Cc1oc(-c2ccc(C(=O)N(C)Cc3ccccc3)cc2)nc1CN1CCc2ccccc21	i	8.9µM*	1%	-52%	-6	-25%
COc1ccc(-c2noc(N3CCC(C(=O)N4CCN(c5ccccc5OC)CC4)CC3)n2)cc1	i	13µM*	-4%	-58%	14	-14%
O=c1[nH]c2ccc(NCc3ccc(-c4ccccc4F)o3)cc2[nH]1	i	28µM*	9%	-60%	-1	-26%
COc1cc(N2CCC(N3CCN(C)CC3)CC2)ccc1Nc1ncc(Cl)c(Nc2ccccc2S(=O)(=O)C(C)C)n1	x	u	25µM*!	-44%	x	u
